In PubChem BioAssay (Tox21):
Records with an inconclusive call do not appear. Values without a mark were called inactive. Unless noted, calls follow the shape of the dose curve; as a rule, active = well fitted cell-killing curve with a large enough effect in the repeat runs; inconclusive = weak or mixed curves, or effect the other way; inactive = flat fitted curve, though single readings scatter.
% is scaled to controls: 0 for no effect and ±100 for the full control effect.

Biological target: Estrogen receptor beta (Homo sapiens) (UniProt Q92731)
Sequence (Q92731 whole entry, looked up): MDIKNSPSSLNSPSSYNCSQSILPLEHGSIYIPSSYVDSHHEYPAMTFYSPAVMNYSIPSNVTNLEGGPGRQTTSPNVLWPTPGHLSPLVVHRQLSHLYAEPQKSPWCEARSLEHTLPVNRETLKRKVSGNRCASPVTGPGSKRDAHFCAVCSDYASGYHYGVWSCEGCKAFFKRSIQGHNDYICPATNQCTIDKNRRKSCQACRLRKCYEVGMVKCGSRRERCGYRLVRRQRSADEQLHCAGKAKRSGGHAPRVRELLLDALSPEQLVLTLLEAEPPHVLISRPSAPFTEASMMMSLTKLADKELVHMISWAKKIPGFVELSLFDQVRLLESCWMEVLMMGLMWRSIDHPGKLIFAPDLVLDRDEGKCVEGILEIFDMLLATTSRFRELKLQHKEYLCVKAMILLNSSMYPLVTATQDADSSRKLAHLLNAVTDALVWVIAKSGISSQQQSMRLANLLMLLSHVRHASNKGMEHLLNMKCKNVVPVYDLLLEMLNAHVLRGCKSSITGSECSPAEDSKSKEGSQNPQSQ
Experiment: qHTS assay to identify small molecule antagonists of the estrogen receptor beta (ER-beta) signaling pathway (AID 1259378; active = well fitted inhibition curve with a large enough effect in the signal ratio in the repeat runs, not every such curve was filed as active; the % refers to the signal ratio)
Settings: ER-beta-UAS-bla HEK293T, beta-lactamase FRET ratio, 16 h; series mostly up to 92.4 µM; activity, negative = inhibition: at the top concentration
Method in brief: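 ER-beta-UAS-bla HEK293T cells in 2% charcoal-stripped FBS medium treated with compound plus 1nM final 17-beta-estradiol for 16 hr at 37C. Beta-lactamase reporter read by FRET substrate fluorescence after 2 hours at room temperature.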
For `CN(C)c1cc(NC(=O)CNC(C)(C)C)c(O)c2c1C[C@H]1C[C@H]3[C@H](N(C)C)C(=O)C(C(N)=O)=C(O)[C@@]3(O)C(=O)C1=C2O`, the “activity, negative = inhibition” value was 5.73% [at 42.5 µM]. For `O=C[C@@H](O)[C@H](O)[C@H](O)CO`, the “activity, negative = inhibition” value was 27.1%. For `CCCCS`, the “activity, negative = inhibition” value was 0.752%. In the case of `C=COCCCCO`, the “activity, negative = inhibition” value is reported as -0.735%. For `CN1C(CCl)Nc2cc(Cl)c(S(N)(=O)=O)cc2S1(=O)=O` (stereo unspecified), the “activity, negative = inhibition” value was -2.56% [at 42.5 µM]. In the case of `CCCCN1C(=O)c2ccccc2C1=O`, the “activity, negative = inhibition” value is reported as 16.1%. With `Cc1cc(=O)oc2cc(O[C@@H]3SC[C@@H](O)[C@H](O)[C@H]3O)ccc12` the “activity, negative = inhibition” value was 8.74% [at 42.5 µM]. In the case of `C/C=C(\C)C=O`, the “activity, negative = inhibition” value is reported as -2.01%. For `COc1cnc(NS(=O)(=O)c2ccc(N)cc2)nc1`, the “activity, negative = inhibition” value was 7.85% [at 42.5 µM]. With `COC(=O)/C=C(\C)CCC=C(C)C` the “activity, negative = inhibition” value was 4.23%. With `Cc1cc(O)c(Cl)cc1C` the “activity, negative = inhibition” value was 1.32%. With `NNC(=O)OCc1ccccc1` the “activity, negative = inhibition” value was -10.5%. With `CC(=O)c1c(C)cc(C(C)(C)C)cc1C` the “activity, negative = inhibition” value was 3.97%. In the case of `COc1ccc2cc(CCC(C)=O)ccc2c1`, the “activity, negative = inhibition” value is reported as -4.14% [at 42.5 µM]. With `CN(C)CCc1c[nH]c2ccc(CS(=O)(=O)N3CCCC3)cc12` the “activity, negative = inhibition” value was 2.88% [at 42.5 µM]. For `CCOC(=O)CN1CCCC1=O`, the “activity, negative = inhibition” value was 11.6% [at 42.5 µM]. With `CCCCCCCCCCCCCCCCN(C)C` the activity, negative = inhibition was 3.25% [at 8.39 µM]. In the case of `C[C@@H]1NC(=O)[C@@H](N)CNC(=O)[C@H](C2CCNC(N)=N2)NC(=O)/C(=C/NC(N)=O)NC(=O)[C@H](CNC(=O)C[C@@H](N)CCCN)NC1=O` (stereo partly specified), the activity, negative = inhibition is reported as -0.409% [at 0.349 µM]. In the case of `CCCCC(O)/C=C(C)/C=C/C=C/C(=O)N1CCCC1=O` (stereo unspecified), the “activity, negative = inhibition” value is reported as 9.86% [at 42.5 µM]. For `CCc1ncc(C)[nH]1`, the “activity, negative = inhibition” value was 12.5%. In the case of `CCCCCCCCCCCC(C)=O`, the “activity, negative = inhibition” value is reported as 2%. In the case of `CC[C@@]1(c2ccccc2)NC(=O)N(C)C1=O`, the “activity, negative = inhibition” value is reported as 22.9% [at 42.5 µM]. For `CCCC(=O)OC`, the “activity, negative = inhibition” value was 7.15%. In the case of `CC(C)(C)OC=O`, the “activity, negative = inhibition” value is reported as 1.6%. For `Cc1cc(C)c(N)c(Cl)c1`, the “activity, negative = inhibition” value was 13.5%. In the case of `C=CCON/C(CCC)=C1\C(=O)CC(C)(C)C(C(=O)OC)=C1O`, the “activity, negative = inhibition” value is reported as 3.56%. In the case of `CN1CCN(C(=O)C2CCCCC2)CC1`, the “activity, negative = inhibition” value is reported as 0.378% [at 42.5 µM]. In the case of `O=C1c2ccccc2C(=O)N1CO`, the “activity, negative = inhibition” value is reported as -3.32%. In the case of `C=CC(C)(CCC=C(C)C)OC(=O)C(C)C` (stereo unspecified), the “activity, negative = inhibition” value is reported as 16.1%. In the case of `CCOC(=O)CC(C(C)=O)C(C)=O`, the “activity, negative = inhibition” value is reported as 10.6%. In the case of `COC(=O)c1cc(Cl)c(NC(C)=O)cc1OC`, the “activity, negative = inhibition” value is reported as 2.92% [at 42.5 µM]. For `Cc1nnc(C(=O)NC(C)(C)c2nc(C(=O)NCc3ccc(F)cc3)c(O)c(=O)n2C)o1`, the “activity, negative = inhibition” value was 7.26% [at 42.5 µM]. In the case of `Cc1ccc2cccnc2c1`, the “activity, negative = inhibition” value is reported as 2.78%. With `CCCCN(CCCC)CCCCCCN(CCCC)CCCC` the “activity, negative = inhibition” value was 16.8%. For `CC1(C)S[C@@H]2[C@H](NC(=O)Cc3ccccc3)C(=O)N2[C@H]1C(=O)O` (tested in a mixture with another compound), the “activity, negative = inhibition” value was 8.46% [at 42.5 µM]. With `CCN1CCN(C(=O)N[C@@H](C(=O)N[C@@H]2C(=O)N3C(C(=O)O)=C(CSc4nnnn4C)CS[C@H]23)c2ccc(O)cc2)C(=O)C1=O` the “activity, negative = inhibition” value was 15.7% [at 42.5 µM]. With `COc1cc(OC)cc(OC)c1` the “activity, negative = inhibition” value was 17% [at 42.5 µM]. In the case of `Cc1ccc(N)nc1`, the “activity, negative = inhibition” value is reported as 10.8%.

Test system: not listed separately
Experiment: qHTS assay to identify small molecule agonists of the androgen receptor (AR) signaling pathway in the presence of an antagonist - cell viability counter screen (AID 1259379);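 also: MDA-kb2 human breast cancer cells carrying an MMTV luciferase reporter; nearly all actives have a fitted effect of over 25% in size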
Settings: MDA-kb2 viability, CellTiter-Fluor, 16 h; series mostly up to 92.4 µM; activity change, negative = cytotoxicity: at the top concentration
Method in brief: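 Cells: MDA-kb2 (MMTV-luc, AR and GR elements), 3,000/well, 5 hr settle. Added: nilutamide 3.0uM final, then compounds (15 conc.). Incubation: 16 hr, 37C, no CO2. Read-out: CellTiter-Fluor, 1 hr, fluorescence.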
With `CN(C)c1cc(NC(=O)CNC(C)(C)C)c(O)c2c1C[C@H]1C[C@H]3[C@H](N(C)C)C(=O)C(C(N)=O)=C(O)[C@@]3(O)C(=O)C1=C2O` the “activity change, negative = cytotoxicity” value was -3.05% [at 42.5 µM]. In the case of `O=C[C@@H](O)[C@H](O)[C@H](O)CO`, the “activity change, negative = cytotoxicity” value is reported as 0.817%. With `CCCCS` the “activity change, negative = cytotoxicity” value was 3.99%. For `C=COCCCCO`, the “activity change, negative = cytotoxicity” value was 1.48%. With `CN1C(CCl)Nc2cc(Cl)c(S(N)(=O)=O)cc2S1(=O)=O` (stereo unspecified) the “activity change, negative = cytotoxicity” value was 2.56% [at 42.5 µM]. In the case of `CCCCN1C(=O)c2ccccc2C1=O`, the “activity change, negative = cytotoxicity” value is reported as -1.84%. For `Cc1cc(=O)oc2cc(O[C@@H]3SC[C@@H](O)[C@H](O)[C@H]3O)ccc12`, the “activity change, negative = cytotoxicity” value was -0.685% [at 42.5 µM]. For `C/C=C(\C)C=O`, the “activity change, negative = cytotoxicity” value was -0.353%. For `COc1cnc(NS(=O)(=O)c2ccc(N)cc2)nc1`, the “activity change, negative = cytotoxicity” value was 3.38% [at 42.5 µM]. With `COC(=O)/C=C(\C)CCC=C(C)C` the “activity change, negative = cytotoxicity” value was 0.534%. With `Cc1cc(O)c(Cl)cc1C` the “activity change, negative = cytotoxicity” value was -1.84%. With `NNC(=O)OCc1ccccc1` the “activity change, negative = cytotoxicity” value was 2.88%. In the case of `CC(=O)c1c(C)cc(C(C)(C)C)cc1C`, the “activity change, negative = cytotoxicity” value is reported as 0.408%. In the case of `COc1ccc2cc(CCC(C)=O)ccc2c1`, the “activity change, negative = cytotoxicity” value is reported as 5.19% [at 42.5 µM]. In the case of `CN(C)CCc1c[nH]c2ccc(CS(=O)(=O)N3CCCC3)cc12`, the “activity change, negative = cytotoxicity” value is reported as 1.22% [at 42.5 µM]. In the case of `CCOC(=O)CN1CCCC1=O`, the “activity change, negative = cytotoxicity” value is reported as 1.02% [at 42.5 µM]. Molecule `CCCCCCCCCCCCCCCCN(C)C` has an activity change, negative = cytotoxicity of 0.395% [at 8.39 µM]. With `C[C@@H]1NC(=O)[C@@H](N)CNC(=O)[C@H](C2CCNC(N)=N2)NC(=O)/C(=C/NC(N)=O)NC(=O)[C@H](CNC(=O)C[C@@H](N)CCCN)NC1=O` (stereo partly specified) the activity change, negative = cytotoxicity was 5.61% [at 0.35 µM]. In the case of `CCCCC(O)/C=C(C)/C=C/C=C/C(=O)N1CCCC1=O` (stereo unspecified), the “activity change, negative = cytotoxicity” value is reported as 4.01% [at 42.5 µM]. With `CCc1ncc(C)[nH]1` the “activity change, negative = cytotoxicity” value was 0.154%. With `CCCCCCCCCCCC(C)=O` the “activity change, negative = cytotoxicity” value was 2.5%. For `CC[C@@]1(c2ccccc2)NC(=O)N(C)C1=O`, the “activity change, negative = cytotoxicity” value was 4.75% [at 42.5 µM]. For `CCCC(=O)OC`, the “activity change, negative = cytotoxicity” value was -1.86%. For `CC(C)(C)OC=O`, the “activity change, negative = cytotoxicity” value was 1.11%. For `Cc1cc(C)c(N)c(Cl)c1`, the “activity change, negative = cytotoxicity” value was 3.62%. With `C=CCON/C(CCC)=C1\C(=O)CC(C)(C)C(C(=O)OC)=C1O` the “activity change, negative = cytotoxicity” value was -0.501%. In the case of `CN1CCN(C(=O)C2CCCCC2)CC1`, the “activity change, negative = cytotoxicity” value is reported as 1.39% [at 42.5 µM]. For `O=C1c2ccccc2C(=O)N1CO`, the “activity change, negative = cytotoxicity” value was -1.21%. For `C=CC(C)(CCC=C(C)C)OC(=O)C(C)C` (stereo unspecified), the “activity change, negative = cytotoxicity” value was 2.44%. With `CCOC(=O)CC(C(C)=O)C(C)=O` the “activity change, negative = cytotoxicity” value was -2.22%. For `COC(=O)c1cc(Cl)c(NC(C)=O)cc1OC`, the “activity change, negative = cytotoxicity” value was 2.9% [at 42.5 µM]. For `Cc1nnc(C(=O)NC(C)(C)c2nc(C(=O)NCc3ccc(F)cc3)c(O)c(=O)n2C)o1`, the “activity change, negative = cytotoxicity” value was 0.716% [at 42.5 µM]. In the case of `Cc1ccc2cccnc2c1`, the “activity change, negative = cytotoxicity” value is reported as -0.462%. For `CCCCN(CCCC)CCCCCCN(CCCC)CCCC`, the “activity change, negative = cytotoxicity” value was -5.52%. For `CC1(C)S[C@@H]2[C@H](NC(=O)Cc3ccccc3)C(=O)N2[C@H]1C(=O)O` (tested in a mixture with another compound), the “activity change, negative = cytotoxicity” value was -1.12% [at 42.5 µM]. For `CCN1CCN(C(=O)N[C@@H](C(=O)N[C@@H]2C(=O)N3C(C(=O)O)=C(CSc4nnnn4C)CS[C@H]23)c2ccc(O)cc2)C(=O)C1=O`, the “activity change, negative = cytotoxicity” value was -0.725% [at 42.5 µM]. In the case of `COc1cc(OC)cc(OC)c1`, the “activity change, negative = cytotoxicity” value is reported as 1.37% [at 42.5 µM]. For `Cc1ccc(N)nc1`, the “activity change, negative = cytotoxicity” value was -1.22%.
